Screening data: PubChem, National Center for Advancing Translational Sciences (NCATS)
Many of the other results were omitted from the sample, so hits are more common in it than they were.
CHX counter: counter-screen hit for Shiga toxin inhibitors, cycloheximide; cell reporter, cycloheximide protein synthesis inhibition counterscreen; max response, %; 300,000 tested, 12% active; AID 2314; in the data active = max response mostly above about 13%, no sharp cut-off; inactive = mostly below about 14%; also: read at 38.3 µM for the half of the compounds with a filed dose
Shiga toxin inh: Shiga toxin inhibition | Vero cells, Shiga toxin protein synthesis inhibition reporter | inhibition, % at 38.7 µM | 290,000 tested, 9.2% active; in the data active = inhibition mostly above about 28%, no sharp cut-off; inactive = mostly below about 43%
MARV entry inh: inhibitors of Marburg virus binding or cell entry; Marburg virus pseudotyped entry inhibition, cell reporter; Potency, µM (doses to about 37.8 µM), most hits filed as inhibitors; 300,000 tested, 1.8% active; AID 540276; calls by dose curve; tested in HEK293 cells
Lassa entry inh: blocks Lassa virus binding to or entry into cells; Lassa virus pseudotype entry inhibition, cell reporter; Potency, µM (top dose mostly 37.9 µM), most hits filed as inhibitors; 300,000 tested, 1.2% active; AID 540256; calls by dose curve; tested in HEK293 cells; also: nearly all actives have a fitted effect of over 50% in size
AMA1-RON2 inh: disrupts binding of P. falciparum AMA1 to RON2; 360,000 tested, 0.2% active; Potency, µM (top dose mostly 58.2 µM), usual class: inhibitors; AlphaScreen AMA1-biotinylated RON2 peptide binding; active = well fitted inhibition curve with a large enough effect; inconclusive = small, poorly fitted or top-dose-only effect; inactive = no such curve, though single readings can be large or run the other way; also: nearly all actives have a fitted effect of over 45% in size
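AMA1 (3D7) with his tag at 25 nM final met compounds first, then biotinylated RON2 peptide at 25 nM; detection used donor plus acceptor beads, 10 µg/mL apiece, read by AlphaScreen after 30 min at room temperature.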
Hits are given with their value; . = inactive; ? = inconclusive; / = no result given; + = active, no number.

SMILES	CHX counter	Shiga toxin inh	MARV entry inh	Lassa entry inh	AMA1-RON2 inh
Cc1ccccc1CNC(=O)Nc1cccs1	51	66	.	?	.
O=C(N/N=C/c1c[nH]c2ccccc12)c1cc(-c2ccc3ccccc3c2)n[nH]1	49	64	?	?	.
O=C(Nc1ccncc1)Nc1ccc(F)cc1F	27.3	54.2	.	.	.
Cc1ccc2ncnc(NCCC(=O)O)c2c1	.	.	.	.	.
COc1ccccc1NC(=O)Cc1coc2cc(C)ccc12	24	.	.	.	.
c1cncc(-c2noc(-c3cccc4ccccc34)n2)c1	45.3	89.2	?	.	.
COc1ccc(NC(=O)C(NC(=O)C2CCC(C)CC2)C(C)C)cc1 (centres undefined)	/	/	.	.	/
COC(=O)C1=CN(c2ccc(C(C)(C)C)cc2)C(N)=C(C#N)C1c1ccccc1F (centres undefined)	/	/	/	/	.
COc1ccc(/C=C/C(=O)N2CCC(c3nc4ccccc4o3)CC2)cc1OC	/	/	.	.	/
Cc1ccc(C(=O)COC(=O)COc2ccccc2O)cc1C	/	/	/	/	.
CNC(=O)C1CCN(Cc2cc3ccccc3n2Cc2cccc(C)c2)CC1	/	/	/	.	/
CN(CCOc1ccc(C[C@H](Nc2ccccc2C(=O)c2ccccc2)C(=O)O)cc1)c1ccccn1	/	/	.	/	/
CCNC(=S)Nc1ccc(N2CCCCC2)cc1	25	.	.	.	.
COc1cc2c(cc1NC(=O)C(C)OC(=O)c1ccc(S(=O)(=O)Nc3ccccc3Cl)cc1)oc1ccccc12 (centres undefined)	24	31	/	/	.
Cc1ccccc1/C(=N\S(=O)(=O)c1ccc(Br)cc1)Nc1ccccc1	/	/	/	/	.
Cc1nc(C)c(C(=O)C2=C(O)C(=O)N(CCCN(C)C)C2c2ccco2)s1 (centres undefined)	.	.	/	/	/
Cc1ccc(O)c(C2=NNC(O)(C(F)(F)F)C2)c1 (centres undefined)	.	.	.	?	.
COc1cccc(C(=O)N/N=C/c2ccc(OC3CSC3)cc2)c1	.	.	.	.	.
CCNC(=S)N/N=C/c1ccc(-c2ccccc2)o1	24	49	.	.	.
CC(C)(C)c1ccc(C(=O)NNC(=O)CCc2ccccc2)cc1	/	/	.	.	.
N#C/C(=C/Nc1ccccc1)c1ccsc1	27	42	.	.	.
O=C(CNC(=O)c1sc2ccccc2c1Cl)NCc1cccc(C(F)(F)F)c1	/	/	?	.	.
COc1cc(/C=C(\C#N)c2nc3ccccc3[nH]2)cc(Br)c1OCc1ccccc1	12	.	?	?	.
Cc1cc(NC(=O)CSCC(=O)OCc2nnc(-c3ccccc3)o2)no1	16	.	.	.	.
O=C(N/N=C/c1ccccn1)c1ccc(Br)o1	19	44	.	.	.
SMILES	CHX counter	Shiga toxin inh	MARV entry inh	Lassa entry inh	AMA1-RON2 inh
CC1CCCC(NC(=S)NC(=O)c2ccccc2Br)C1C (centres undefined)	.	+	.	?	.
Cc1cccc(-c2nc(S(=O)(=O)c3ccccc3)c(N3CCN(c4ccccc4)CC3)o2)c1	/	/	.	.	/
CC1CCN(S(=O)(=O)c2cc(C(=O)N3CCN(c4cccc(Cl)c4)CC3)n(C)c2)CC1	/	/	/	.	/
COc1ccc(N(CC(=O)NCCSCc2ccccc2Cl)S(C)(=O)=O)cc1Cl	.	.	/	/	.
O=C(O)c1ccccc1C(=O)N1CC=C(c2ccccc2)CC1	26.9	.	.	.	.
CCOC(=O)c1sc(NC(=O)Cc2ccc(F)cc2)nc1C	29	.	.	.	.
Cc1ccc(CCC(=O)Nc2ccc(Cl)cc2)o1	18	/	.	.	.
Nc1ccc(C(=O)N/N=C2\CCCc3c2[nH]c2ccccc32)cc1	25	.	.	.	.
CCn1cc([N+](=O)[O-])c(C(=O)Nc2ccc3c(c2)OCCO3)n1	38	47	.	.	.
CN(Cc1ccc(C(C)(C)C)cc1)C(=O)C1CSC2(C)CCC(=O)N12 (centres undefined)	/	/	/	/	.
O=C(N/N=C\c1ccccc1OCc1ccccc1)c1ccco1	31.8	39.9	.	.	.
COc1cccc(-n2nnc3c(=O)n(Cc4cccc(C)c4)cnc32)c1	24	.	/	/	.
CCCc1cc(C(=O)Nc2ccc(C(C)=O)cc2)no1	42.0	82.2	/	/	.
COCCC(=O)N1CCC(Oc2ccc(C(=O)NCCCC3CCCC3)cc2)CC1	13	.	.	.	.
Cc1ccc(OCCNC(=O)c2cccc(S(=O)(=O)NCc3ccccc3)c2)cc1	/	/	6.3µM	?	.
CCOc1ccc(NC(=O)c2ccccc2OC)cc1	40	.	.	.	.
O=S(=O)(c1ccc(OCC(O)CNC23CC4CC(CC(C4)C2)C3)c(Cl)c1)N1CCOCC1 (centres undefined)	.	.	2µM	.	.
